Experimental data reported in PubChem BioAssay (EPA / NIEHS).
Records with an inconclusive call do not appear. Activity calls are given as the source filed them. The calls were made as follows: active = hit-call score of the fitted dose curve at least 0.9, where 1 is the maximum; inconclusive = response in the unintended direction; inactive = score below 0.9.

Assay: Tanguay_ZF_120hpf_OTIC_legacy: (Legacy) Oregon State University Tanguay Lab 120 Hour Post-fertilization zebrafish Assay for Otic Vesicle Malformation (AID 2283639)
Procedure: Tanguay_ZF_120hpf_legacy is a whole embryo, multiplexed endpoint assay using zebrafish larvae exposed for 120 hours post fertilization on a 96-well plate.Tanguay_ZF_120hpf_OTIC_legacy is one of one assay component(s) measured or calculated from the Tanguay_ZF_120hpf_legacy assay. It is designed to make measurements of zebrafish development as detected with brightfield microscopy of developing zebrafish embryos.Data from the assay component Tanguay_ZF_120hpf_OTIC_legacy was analyzed into 1 assay endpoints. This assay endpoint, Tanguay_ZF_120hpf_OTIC_legacy, was analyzed in the positive analysis fitting direction relative to DMSO as the negative control and baseline of activity. Using a type of morphology reporter, gain-of-signal activity can be used to understand changes in developmentals as they relate to the whole embryo. To generalize the intended target to other relatable targets, this assay endpoint is annotated to the zebrafish development intended target family, where the subfamily is otic vesicle morphogenesis.
Zebrafish husbandry: Tropical 5D wild-type adult zebrafish were housed in at an approximate density of 1000 per 100 gallon tank at the Sinnhuber Aquatic Research Laboratory, Oregon State University, Corvallis, OR. Each tank was kept at standard laboratory conditions of 28C on a 14-h light/10-h dark photoperiod in fish water consisting of reverse osmosis water supplemented with a commercially available salt (Instant Ocean). Spawning funnels were placed into the tanks the night prior, and embryos were collected and staged. […] Ten microliters of each row of dilution plate 2 was added to 2 exposure plates. The final DMSO concentration used was 0.64% (vol/vol). Thirty-two embryos were also exposed to 5uM trimethyltin chloride (positive control). Plates were sealed to prevent evaporation and foil covered to reduce light exposure and kept in a 28C incubator. Embryos were statically exposed until 120 hpf. At 24 hpf, embryos were assessed for photomotor response using a custom photomotor response analysis tool (PRAT) and for developmental toxicity endpoints (MO24: mortality at 24 hpf, DP: developmental progression, SM: spontaneous movement, and NC: notochord distortion). At 120 hpf, locomotor activity was measured using Viewpoint Zebralab and assessed for 18 endpoints. Zebrafish acquisition and analysis program (ZAAP), a custom program designed to inventory, acquire, and manage zebrafish data, was used to collect developmental endpoints as either present or absent (i.e., binary responses were recorded). If mortality occurred for an embryo (at either 24 or 120 hpf), the non-mortality endpoints were not measured.

Structure (SMILES) | outcome | AC50
Cc1cc2c3c(c1)C(c1ccccc1)=N[C@@H](NC(=O)c1ccncc1)C(=O)N3CC2 | inactive | 
C[C@]12CCC(=O)C=C1CC[C@@H]1[C@@H]2CC[C@@]2(C)[C@H]1CC[C@]2(C)O | inactive | 
O=NN(c1ccccc1)c1ccccc1 | inactive | 
Nc1ccc(-c2ccc(N)cc2)cc1 | inactive | 
O=S(=O)(O)C(F)(F)C(F)(F)C(F)(F)C(F)(F)C(F)(F)C(F)(F)F | inactive | 
Oc1ccc(Cl)cc1Cl | inactive | 
CCC(C)c1cc([N+](=O)[O-])cc([N+](=O)[O-])c1O (stereo not given) | inactive | 
ClC1=C(Cl)[C@]2(Cl)[C@@H]3[C@@H](Cl)[C@H]4O[C@H]4[C@@H]3C1(Cl)C2(Cl)Cl | inactive | 
Cc1ccccc1[N+](=O)[O-] | inactive | 
Oc1ccc(C(c2ccc(O)cc2)(C(F)(F)F)C(F)(F)F)cc1 |  | 51.7 µM (active)
Cc1ccccc1O | inactive | 
CC1=C2C[C@H]3[C@@H](CC=C4C[C@@H](O)CC[C@@]43C)[C@@H]2CC[C@]12O[C@@H]1C[C@H](C)CN[C@H]1[C@H]2C | inactive | 
CN(C)CCO | inactive | 
CCC(C)(CC)c1cc(NC(=O)c2c(OC)cccc2OC)on1 | inactive | 
COS(=O)(=O)OC | inactive | 
ClC1=C(Cl)[C@]2(Cl)[C@@H]3[C@H]4C[C@H]([C@@H]5O[C@H]45)[C@@H]3[C@@]1(Cl)C2(Cl)Cl | inactive | 
CCSC(=O)N(CC)C1CCCCC1 | inactive | 
CC(C)C(=O)OCC(C)(C)C(OC(=O)C(C)C)C(C)C (stereo not given) | inactive | 
CC(C)(c1ccccc1)c1ccc(O)cc1 | inactive | 
CCOP(=S)(OCC)SCSC(C)(C)C | inactive | 

Structure (SMILES) | outcome | AC50
CC(c1ccc(O)cc1)(c1ccc(O)cc1)c1ccc(O)cc1 | inactive | 
Cc1ccccc1CO[C@@H]1C[C@@]2(C(C)C)CC[C@]1(C)O2 | inactive | 
O=C(NC(=O)c1c(F)cccc1F)Nc1cc(Cl)c(OC(F)(F)C(F)F)c(Cl)c1 | inactive | 
CO/C=C(/C(=O)OC)c1ccccc1COc1cccc(C(F)(F)F)n1 |  | 12.7 µM (active)
Clc1ccc(Cl)cc1 | inactive | 
CCCCCCCCCC[N+](C)(C)CCCCCCCCCC | inactive | 
O=C(NC(=O)c1cc(F)c(F)cc1Cl)Nc1cc(F)ccc1N1CCC(C(=O)O)CC1 | inactive | 
CN(C)c1nc(=O)n(C2CCCCC2)c(=O)n1C | inactive | 
C1CC2OC2CC1C1CO1 (stereo not given) | inactive | 
O=C(O)C(F)(F)C(F)(F)C(F)(F)C(F)(F)C(F)(F)C(F)(F)C(F)(F)C(F)(F)F | inactive | 
CCNc1nc(NC(C)C)nc(SC)n1 | inactive | 
ClC1=C(Cl)[C@]2(Cl)[C@@H]3[C@@H]4C[C@@H]([C@H]5O[C@@H]45)[C@@H]3[C@@]1(Cl)C2(Cl)Cl | inactive | 
Nn1cnnc1 | inactive | 
O=C(O)C(F)(F)C(F)(F)C(F)(F)C(F)(F)C(F)(F)C(F)(F)C(F)(F)C(F)(F)C(F)(F)F | inactive | 
O=C(O)C(F)(F)C(F)(F)C(F)(F)C(F)(F)C(F)(F)F | inactive | 
Cc1cc(O)ccc1Cl | inactive | 
c1ccc(-c2ccccc2)cc1 | inactive | 
CCC(=O)O[C@H]1CC[C@H]2[C@@H]3CCC4=CC(=O)CC[C@]4(C)[C@H]3CC[C@]12C | inactive | 
c1cc2ccc3cccc4ccc(c1)c2c34 | inactive | 
NS(=O)(=O)C(F)(F)C(F)(F)C(F)(F)C(F)(F)C(F)(F)C(F)(F)C(F)(F)C(F)(F)F | inactive | 
